# Assay results taken from PubChem BioAssay AID488802 (Broad Institute, 2010).
# Entries with a potency or affinity are not part of this list. Activity calls are given as the source filed them. How the calls were made is not given here.
# Test: single-agent growth inhibition of C. albicans, dose response, counter-screen for antifungal drug resistance project, C. albicans CaCi-2, dry powder (AID 488802)
# Conditions: C. albicans CaCi-2 (fluconazole-resistant clinical isolate) growth, no fluconazole, Alamar Blue, 48 h; series mostly up to 26 µM
row,SMILES,outcome
1,COC(=O)Cn1nc(-c2ccc(C)cc2)c2ccccc21,inactive
2,O=C(Cn1nc(-c2ccccc2)c2ccccc21)NCc1ccc(Cl)cc1,inactive
3,COC(=O)Cn1nc(C)c2ccccc21,inactive
4,CCOC(=O)c1nn(Cc2ccc(Cl)cc2)c2ccccc12,inactive
5,CC1CCN(C(=O)Cn2c3ccc(F)cc3c3nc4n(c(=O)c32)CCCS4)CC1,inactive
6,O=C(c1cccs1)N1CCN(c2ccnc3cc(Cl)ccc23)CC1,inactive
7,O=C(c1csc2ccccc12)N1CCN(c2ccnc3cc(Cl)ccc23)CC1,inactive
8,O=C(c1ccccc1)N1CCN(c2ccnc3cc(Cl)ccc23)CC1,inactive
9,O=C(Cn1nc(C(=O)N2CCCCC2)c2ccccc21)N1CCOCC1,inactive
10,CCCCNC(=O)N1CCN(c2ccnc3cc(Cl)ccc23)CC1,inactive
11,O=C(Nc1ccc(C(F)(F)F)cc1)N1CCN(c2ccnc3cc(Cl)ccc23)CC1,inactive
12,CCN(CC)C(=O)Cn1c2ccccc2c2nc3n(c(=O)c21)CCS3,inactive
13,O=C(O)c1c2ccccc2nn1Cc1ccc(Cl)cc1,inactive
14,COC(=O)Cn1nc(-c2ccccc2)c2cc(Cl)ccc21,inactive
15,O=c1c2[nH]c3ccccc3c2nc2n1CCS2,inactive
16,O=C(C1CC1)N1CCN(c2ccnc3cc(Cl)ccc23)CC1,inactive
17,O=C(c1ccc(Cl)cc1)N1CCN(c2ccc(Cl)cc2)CC1,inactive
